# Laboratory results taken from PubChem BioAssay (EPA / NIEHS).
# Results filed as inconclusive are left out. The source holds several records for some structures; these can differ, active in one and inactive in another. Activity calls are given as the source filed them. Rule for the calls, unless noted: active = hit-call score of the fitted dose curve at least 0.9, where 1 is the maximum; inactive = score below 0.9.
# Columns and labels:
# [1] = biological target: human Retinoid X Receptor beta (RXRb), RXRB (gene 6257) (UniProt P28702); test: ATG_RXRb_TRANS: Attagene TRANS-FACTORIAL HepG2 Assay for human Retinoid X Receptor beta (RXRb) (AID 2283013; active = hit-call score of the fitted dose curve at least 0.9, where 1 is the maximum)
# human Retinoid X Receptor beta (RXRb), RXRB (gene 6257), sequence (P28702 whole entry, looked up, the tested form may be a part): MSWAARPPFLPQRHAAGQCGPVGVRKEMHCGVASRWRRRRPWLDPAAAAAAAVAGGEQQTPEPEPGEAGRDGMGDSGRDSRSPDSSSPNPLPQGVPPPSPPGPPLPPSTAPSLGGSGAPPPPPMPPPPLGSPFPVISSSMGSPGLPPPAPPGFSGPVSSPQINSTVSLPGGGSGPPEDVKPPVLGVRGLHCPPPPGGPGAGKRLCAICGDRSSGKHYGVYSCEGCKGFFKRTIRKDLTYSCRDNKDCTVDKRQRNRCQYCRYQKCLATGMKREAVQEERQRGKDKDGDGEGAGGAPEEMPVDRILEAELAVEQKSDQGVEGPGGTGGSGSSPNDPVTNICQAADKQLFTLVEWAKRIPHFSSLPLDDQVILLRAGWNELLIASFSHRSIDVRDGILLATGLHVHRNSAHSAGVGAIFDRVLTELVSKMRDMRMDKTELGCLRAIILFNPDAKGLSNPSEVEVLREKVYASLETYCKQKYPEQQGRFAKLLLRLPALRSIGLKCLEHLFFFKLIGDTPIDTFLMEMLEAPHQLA
# Procedure, shortened: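 Chimeric receptor-Gal4 activity was assessed in transiently transfected human HepG2 cells after 24 h exposure. Transcripts from GAL4-UAS reporters were quantified by fluorescent RT-PCR and capillary electrophoresis, with DMSO as negative control and baseline.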
# [2] = read-out: E-selectin (Homo sapiens) (UniProt P16581); test: BSK_3C_Eselectin: BioMAP Diversity Plus: 3C Assay for Eselectin Biomarker Activity (AID 2283015); settings: primary human endothelial cells (HUVEC); actives raise or lower the signal;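 for outcome: cell surface E-selectin protein quantified by ELISA 24 h after dosing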
# Procedure, shortened: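 Endpoint derived by bidirectional fitting against DMSO vehicle; signal is ELISA-detected E-selectin from primary HUVEC at 24 h post-dosing, with parallel SRB staining (0.1% SRB, 560 nm) flagging cytotoxicity.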
# [3] = read-out: Interleukin-1 alpha (IL1a), IL1A (gene 3552); test: BSK_BE3C_IL1a: BioMAP Diversity Plus: BE3C Assay for Interleukin-1 alpha (IL1a) Biomarker Activity (AID 2283016); settings: primary human bronchial epithelial cells; actives raise or lower the signal
# Procedure, shortened: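 Signal from IL-1a ELISA, taken 24 h after chemical dosing of human bronchial epithelial cells, is compared with DMSO as baseline using bidirectional curve fitting.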
# [4] = read-out: Monocyte Chemoattractant Protein-1 (MCP1), CCL2 (gene 6347); test: BSK_4H_MCP1: BioMAP Diversity Plus: 4H Assay for Monocyte Chemoattractant Protein-1 (MCP1) Biomarker Activity (AID 2283018); settings: primary human endothelial cells (HUVEC); actives raise or lower the signal
# Procedure, shortened: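 Endothelial cells from umbilical vein were treated with test chemical, then after 24 h MCP-1 levels were quantified by ELISA; endpoint values came from bidirectional fitting with DMSO as baseline of activity.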
# [5] = read-out: Human Leukocyte Antigen - DR isotype (HLADR), HLA-DRA (gene 3122); test: BSK_3C_HLADR: BioMAP Diversity Plus: 3C Assay for Human Leukocyte Antigen - DR isotype (HLADR) Biomarker Activity (AID 2283019); settings: primary human endothelial cells (HUVEC); actives raise or lower the signal;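 for outcome: ELISA of cell-surface HLA-DR on HUVEC 24 h after dosing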
# Procedure, shortened: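 Compound added to primary HUVEC cultures, 24 h incubation, then HLA-DR determined by ELISA; endpoint derived by bidirectional fitting relative to DMSO negative control.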
# [6] = read-out: Interleukin-8 (IL8), CXCL8 (gene 3576); test: BSK_3C_IL8: BioMAP Diversity Plus: 3C Assay for Interleukin-8 (IL8) Biomarker Activity (AID 2283020); settings: primary human endothelial cells (HUVEC); actives raise or lower the signal
# Procedure, shortened: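 Endothelial primary cells of human umbilical vein origin are dosed with chemical; after 24 h the IL-8 biomarker is measured by ELISA, and concentration–response is fitted in both directions versus DMSO.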
# [7] = read-out: Monokine induced gamma interferon (MIG), CXCL9 (gene 4283); test: BSK_3C_MIG: BioMAP Diversity Plus: 3C Assay for Monokine induced gamma interferon (MIG) Biomarker Activity (AID 2283021); settings: primary human endothelial cells (HUVEC); actives raise or lower the signal
# Procedure, shortened: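 Endothelial primary cells (human umbilical vein) are dosed with test chemical in the 3C system. MIG levels are measured by ELISA at 24 h and fitted in both directions relative to DMSO.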
# [8] = biological target: human Vitamin D Receptor (VDR), VDR (gene 7421) (UniProt P11473); test: ATG_VDR_TRANS: Attagene TRANS-FACTORIAL HepG2 Assay for human Vitamin D Receptor (VDR) (AID 2283022; active = hit-call score of the fitted dose curve at least 0.9, where 1 is the maximum)
# human Vitamin D Receptor (VDR), VDR (gene 7421), sequence (P11473 whole entry, looked up): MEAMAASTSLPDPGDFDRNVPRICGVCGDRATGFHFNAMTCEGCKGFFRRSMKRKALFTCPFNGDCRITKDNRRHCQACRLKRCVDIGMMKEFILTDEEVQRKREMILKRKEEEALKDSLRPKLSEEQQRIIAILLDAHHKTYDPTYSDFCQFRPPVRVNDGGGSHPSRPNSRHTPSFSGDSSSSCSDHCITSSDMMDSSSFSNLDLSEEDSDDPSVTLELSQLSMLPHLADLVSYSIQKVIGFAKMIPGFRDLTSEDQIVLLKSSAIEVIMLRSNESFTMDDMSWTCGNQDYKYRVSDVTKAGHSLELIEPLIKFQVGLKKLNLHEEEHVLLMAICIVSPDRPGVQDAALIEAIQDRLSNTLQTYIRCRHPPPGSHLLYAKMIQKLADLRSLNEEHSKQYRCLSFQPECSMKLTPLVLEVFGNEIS
# Procedure, shortened: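 Multiplexed TRANS reporter in HepG2; 24 h treatment; reporter mRNA by RT-PCR plus capillary electrophoresis; upregulation scored relative to DMSO.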
# [9] = BSK_3C_SRB: Viability Assessment in the BioMAP Diversity Plus: 3C Assay (AID 2283023); settings: primary human endothelial cells (HUVEC);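 note: fitted both ways against DMSO so a hit may be signal rise or drop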
# Procedure, shortened: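 Overt cytotoxicity is gauged in parallel confluent HUVEC cultures by SRB total-protein staining at the time of biomarker measurement, 24 h after dosing. Gain or loss of signal is fitted versus DMSO.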
# [10] = read-out: Matrix Metallopeptidase 1 (MMP1), MMP1 (gene 4312); test: BSK_BE3C_MMP1: BioMAP Diversity Plus: BE3C Assay for Matrix Metallopeptidase 1 (MMP1) Biomarker Activity (AID 2283024); settings: primary human bronchial epithelial cells; actives raise or lower the signal
# Procedure, shortened: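 MMP1 signal, measured by ELISA after a 24 h chemical exposure of human primary bronchial epithelial cells, is analysed with bidirectional fitting using DMSO as negative control.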
# [11] = BSK_3C_Vis: BioMAP Diversity Plus: 3C Assay for Morphology Visualization (AID 2283025); settings: primary human endothelial cells (HUVEC);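 note: fitted both ways so gain or loss versus DMSO counts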
# Procedure, shortened: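 Morphology read by light microscopy serves as a background control for the multiplexed 3C assay in human umbilical vein endothelial cells, taken 24 h after dosing, with DMSO as the negative control and bidirectional curve fitting.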
# [12] = read-out: Pselectin, SELP (gene 6403); test: BSK_4H_Pselectin: BioMAP Diversity Plus: 4H Assay for Pselectin Biomarker Activity (AID 2283026); settings: primary human endothelial cells (HUVEC); actives raise or lower the signal
# Procedure, shortened: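 Endothelial primary cells (human umbilical vein) are dosed, incubated 24 h, and assayed for surface P-selectin by ELISA; responses in either direction are fitted relative to the DMSO negative control.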
# [13] = BSK_BE3C_SRB: Viability Assessment in the BioMAP Diversity Plus: BE3C Assay (AID 2283028); settings: primary human bronchial epithelial cells
# Procedure, shortened: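 SRB total-protein staining (0.1%, after TCA fixation) of chemically dosed human bronchial epithelial primary cells at 24 h; DMSO serves as the negative control for bidirectional curve fitting.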
# [14] = read-out: Thrombomodulin, THBD (gene 7056); test: BSK_3C_Thrombomodulin: BioMAP Diversity Plus: 3C Assay for Thrombomodulin Biomarker Activity (AID 2283029); settings: primary human endothelial cells (HUVEC); actives raise or lower the signal
# Procedure, shortened: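 Endothelial cells from umbilical vein are dosed with test chemical and incubated 24 h. Thrombomodulin is then quantified by ELISA, with DMSO serving as negative control and activity baseline.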
# [15] = read-out: Urokinase-type plasminogen activator receptor (uPAR), PLAUR (gene 5329); test: BSK_4H_uPAR: BioMAP Diversity Plus: 4H Assay for Urokinase-type plasminogen activator receptor (uPAR) Biomarker Activity (AID 2283030); settings: primary human endothelial cells (HUVEC); actives raise or lower the signal
# Procedure, shortened: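 Endpoint derived via bidirectional curve fitting against DMSO baseline; readout was ELISA detection of uPAR on umbilical vein endothelial cells at 24 h post-treatment, with SRB-stained parallel cultures assessing cytotoxicity.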
# [16] = biological target: human Thyroid Receptor alpha (THRa1), THRA (gene 7067) (UniProt P10827); test: ATG_THRa1_TRANS: Attagene TRANS-FACTORIAL HepG2 Assay for human Thyroid Receptor alpha (THRa1) (AID 2283014; active = hit-call score of the fitted dose curve at least 0.9, where 1 is the maximum)
# human Thyroid Receptor alpha (THRa1), THRA (gene 7067), sequence (P10827 whole entry, looked up, the tested form may be a part): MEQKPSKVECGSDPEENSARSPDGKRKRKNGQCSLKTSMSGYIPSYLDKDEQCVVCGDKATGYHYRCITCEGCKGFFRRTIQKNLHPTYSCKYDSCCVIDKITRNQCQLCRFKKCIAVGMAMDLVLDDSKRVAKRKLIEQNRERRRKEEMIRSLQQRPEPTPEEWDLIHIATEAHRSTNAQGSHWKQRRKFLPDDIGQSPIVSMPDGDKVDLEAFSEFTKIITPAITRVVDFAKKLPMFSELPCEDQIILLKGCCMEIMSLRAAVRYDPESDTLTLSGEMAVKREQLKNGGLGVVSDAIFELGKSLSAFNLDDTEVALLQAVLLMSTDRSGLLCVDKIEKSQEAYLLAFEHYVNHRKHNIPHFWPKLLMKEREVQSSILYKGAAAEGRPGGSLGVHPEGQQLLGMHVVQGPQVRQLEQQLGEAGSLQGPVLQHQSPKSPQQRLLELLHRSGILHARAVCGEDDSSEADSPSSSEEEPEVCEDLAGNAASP
# Procedure, shortened: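 Measured here is mRNA from a GAL4-UAS reporter in transfected HepG2 cells carrying a Gal4-fused receptor, 24 h post-dose. DMSO served as negative control and baseline.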
# E-selectin (Homo sapiens), sequence (P16581 whole entry, looked up): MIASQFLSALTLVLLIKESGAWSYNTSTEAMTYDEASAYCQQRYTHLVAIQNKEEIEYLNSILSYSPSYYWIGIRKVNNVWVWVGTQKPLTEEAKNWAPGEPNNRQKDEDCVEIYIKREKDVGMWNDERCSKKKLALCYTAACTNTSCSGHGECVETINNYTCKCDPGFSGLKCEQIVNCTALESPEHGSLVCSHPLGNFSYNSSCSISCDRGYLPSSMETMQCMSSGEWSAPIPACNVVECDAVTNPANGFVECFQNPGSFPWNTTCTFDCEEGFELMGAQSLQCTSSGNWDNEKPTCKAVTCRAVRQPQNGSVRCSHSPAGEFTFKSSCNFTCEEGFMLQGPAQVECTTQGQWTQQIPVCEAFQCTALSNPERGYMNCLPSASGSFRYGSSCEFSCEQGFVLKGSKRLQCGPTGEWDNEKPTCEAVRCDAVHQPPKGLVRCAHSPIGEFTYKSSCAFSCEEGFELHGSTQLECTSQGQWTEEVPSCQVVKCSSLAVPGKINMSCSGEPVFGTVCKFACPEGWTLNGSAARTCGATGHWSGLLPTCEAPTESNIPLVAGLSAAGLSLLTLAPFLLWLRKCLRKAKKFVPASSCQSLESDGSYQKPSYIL
structure (smiles),measurement,setting,value
CSCCC=O,outcome,[1],inactive
same,outcome,[2],inactive
same,outcome,[3],inactive
same,outcome,[4],inactive
same,outcome,[5],inactive
same,outcome,[6],inactive
same,outcome,[7],inactive
same,outcome,[8],inactive
same,outcome,[9],inactive
same,outcome,[10],inactive
same,outcome,[11],inactive
same,outcome,[12],inactive
same,outcome,[13],inactive
same,outcome,[14],inactive
same,outcome,[15],inactive
Cc1cccc(Nc2ccccc2)c1,outcome,[16],inactive
same,outcome,[8],inactive
Cc1occc(=O)c1OC(=O)C(C)C,outcome,[16],inactive
CC1(C)COCN1,outcome,[8],inactive
CC(CN=Cc1ccccc1O)N=Cc1ccccc1O (stereo not given),outcome,[16],inactive
same,outcome,[2],inactive
same,outcome,[3],inactive
same,outcome,[4],inactive
same,outcome,[5],inactive
same,AC50,[6],0.16 µM (active)
same,outcome,[6],inactive
same,outcome,[7],inactive
same,outcome,[9],inactive
same,outcome,[10],inactive
same,outcome,[12],inactive
same,outcome,[13],inactive
same,outcome,[14],inactive
same,outcome,[15],inactive
CCC(C)=O,outcome,[16],inactive
C=C[Si]1(C)O[Si](C)(C=C)O[Si](C)(C=C)O[Si](C)(C=C)O1 (stereo not given),AC50,[1],8 µM (active)
same,outcome,[8],inactive
C#CC(C)N(C)C(=O)Nc1ccc(Cl)cc1 (stereo not given),outcome,[1],inactive
same,outcome,[8],inactive
CCCCC(CC)C(=O)OC(C)C (stereo not given),outcome,[1],inactive
same,outcome,[16],inactive
same,outcome,[8],inactive
OC[C@H]1O[C@@H](Oc2ccc(O)cc2)[C@H](O)[C@@H](O)[C@@H]1O,outcome,[8],inactive
CCOc1ccc(N=Nc2ccc(C=Cc3ccc(N=Nc4ccc(OCC)cc4)cc3S(=O)(=O)O)c(S(=O)(=O)O)c2)cc1,outcome,[16],inactive
CCC(C)S (stereo not given),outcome,[1],inactive
same,outcome,[8],inactive
C[C@@H]1CCN(C(=O)[C@H](CCCN=C(N)N)NS(=O)(=O)c2cccc3c2NC[C@H](C)C3)[C@@H](C(=O)O)C1,outcome,[2],inactive
same,outcome,[3],inactive
same,outcome,[4],inactive
same,outcome,[5],inactive
same,outcome,[6],inactive
same,outcome,[7],inactive
same,outcome,[9],inactive
same,AC50,[10],0.0398 µM (active)
same,outcome,[11],inactive
same,outcome,[12],inactive
same,outcome,[13],inactive
same,outcome,[14],inactive
same,outcome,[15],inactive
CCCCCCCCCCCC(=O)OCC(O)CO (stereo not given),AC50,[1],100 µM (active)
same,outcome,[8],inactive
C=COCCOCCOC=C,outcome,[1],inactive
same,outcome,[8],inactive
CC(C)c1ccccc1O,AC50,[1],75.5 µM (active)
same,outcome,[16],inactive
same,outcome,[8],inactive
CCCCCCCC/C=C\CCCCCCCC(=O)OCC,outcome,[1],inactive
same,outcome,[8],inactive
C=C(C)C(=O)OCCOCCOCCOC(=O)C(=C)C,outcome,[2],inactive
same,outcome,[3],inactive
same,outcome,[4],inactive
same,outcome,[5],inactive
same,outcome,[6],inactive
same,outcome,[7],inactive
same,outcome,[9],inactive
same,outcome,[10],inactive
same,outcome,[11],inactive
same,outcome,[12],inactive
same,outcome,[13],inactive
same,outcome,[14],inactive
same,outcome,[15],inactive
COC(CC(C)CCCC(C)(C)O)OC (stereo not given),outcome,[1],inactive
same,outcome,[8],inactive
CCC1CCCCC1,outcome,[16],inactive
C=C(C)C(=O)OCC(CC)(COC(=O)C(=C)C)COC(=O)C(=C)C,AC50,[2],26.3 µM (active)
same,outcome,[3],inactive
same,outcome,[4],inactive
same,AC50,[5],19.7 µM (active)
same,outcome,[6],inactive
same,outcome,[7],inactive
same,outcome,[9],inactive
same,outcome,[10],inactive
same,outcome,[11],inactive
same,outcome,[12],inactive
same,outcome,[13],inactive
same,outcome,[14],inactive
same,outcome,[15],inactive
OCc1ccc(Cl)cc1Cl,outcome,[16],inactive
C=C(C)CNCC,outcome,[1],inactive
same,outcome,[16],inactive
same,outcome,[8],inactive
CCCC1O[C@@H]2C[C@H]3[C@@H]4CCC5=CC(=O)C=C[C@]5(C)[C@H]4[C@@H](O)C[C@]3(C)[C@]2(C(=O)CO)O1 (stereo not given in full),outcome,[8],inactive
NC1CCCCC1N (stereo not given),outcome,[8],inactive
CC(C)Nc1nc(N)nc(Cl)n1,outcome,[16],inactive
same,outcome,[8],inactive
CCNCCO,outcome,[8],inactive
NCC1CCCC(CN)C1 (stereo not given),outcome,[16],inactive
CCCCCCCCCCCCCCCC(=O)OC/C=C(C)/C=C/C=C(C)/C=C/C1=C(C)CCCC1(C)C,outcome,[1],inactive
same,AC50,[2],14.3 µM (active)
same,outcome,[3],inactive
same,AC50,[5],20 µM (active)
same,AC50,[6],1.13 µM (active)
same,outcome,[7],inactive
same,AC50,[9],29.5 µM (active)
same,outcome,[10],inactive
same,AC50,[11],38.9 µM (active)
same,outcome,[12],inactive
same,outcome,[13],inactive
same,AC50,[14],20 µM (active)
same,outcome,[15],inactive
CCC1(c2ccccc2)C(=O)NCNC1=O,outcome,[8],inactive
O=[N+]([O-])c1cccc(Cl)c1,outcome,[8],inactive
CCCOCCO,outcome,[16],inactive
same,outcome,[8],inactive
CCOC(=O)[C@@H](C)Oc1ccc(Oc2nc3ccc(Cl)cc3o2)cc1,outcome,[1],inactive
same,outcome,[8],inactive
CC1(C)O[C@@H]2[C@@H](CO[C@@]3(COS(N)(=O)=O)OC(C)(C)O[C@@H]23)O1,outcome,[16],inactive
Cc1cc(=O)oc2cc(N(C)C)ccc12,outcome,[8],inactive
COc1ccc(COC(C)=O)cc1,outcome,[16],inactive
C=C(C)C1CC=C(C)C(=O)C1 (stereo not given),outcome,[1],inactive
same,outcome,[8],inactive
